# Assay results taken from PubChem BioAssay (Tox21).
# Values without a mark were called inactive. Inconclusive results are not listed. Entries that show only a call come without a potency. Calls of active or inactive are those of the source. The call rests on the fitted dose curve; in most records, active means well fitted curve in the direction sought with a large enough effect in the repeat runs; inconclusive means weak or mixed curves; inactive means no such curve, though single readings can be large; an effect the other way counts as inactive or inconclusive.
# What was measured:
# [1] = A CellTox Green Cytotoxicity Assay to monitor cytotoxicity in HEK293 cells - 40 hour (AID 1224871); further: nearly all actives have a fitted effect of over 45% in size; further: potency means the concentration at half of the fitted maximal effect
# Summary of the method: (§1)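 Read-out: fluorescence of a cell-impermeant cyanine dye staining DNA of dead cells, proportional to cytotoxicity. HEK293, 600 cells/well with reagent, compound (23 nL DMSO) added after 5 h; reads at 0, 8, 16, 24, 32, 40 h.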
# [2] = qHTS RealTime-Glo MT Cell Viability Assay in HEK293 cells - 16 hour (AID 1224872); further: nearly all actives have a fitted effect of over 50% in size; further: potency means the concentration at half of the fitted maximal effect
# Summary of the method: (§2)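 HEK293 cells were seeded at 600 cells/well together with NanoLuc luciferase and cell-permeant prosubstrate, preincubated 5 h at 37 C/5% CO2, then given compound in DMSO by pintool. Luminescence from viable-cell prosubstrate reduction was read repeatedly over 40 h.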
# [3] = qHTS RealTime-Glo MT Cell Viability Assay in HepG2 cells - 8 hour (AID 1224873); further: nearly all actives have a fitted effect of over 55% in size; further: potency means the concentration at half of the fitted maximal effect
# Summary of the method: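 HepG2 cells (600/well) mixed with RealTime-Glo MT reagent, settled 5 h at 37 C/5% CO2 before compound addition. Nonlytic NanoLuc luminescence from viable-cell prosubstrate reduction read repeatedly during 40 h treatment at 37 C.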
# [4] = A CellTox Green Cytotoxicity Assay to monitor cytotoxicity in HEK293 cells - 24 hour (AID 1224875); further: nearly all actives have a fitted effect of over 45% in size; further: potency means the concentration at half of the fitted maximal effect
# Summary of the method: as §1
# [5] = A CellTox Green Cytotoxicity Assay to monitor cytotoxicity in HepG2 cells - 16 hour (AID 1224876); further: nearly all actives have a fitted effect of over 45% in size; further: potency means the concentration at half of the fitted maximal effect
# Summary of the method: (§3)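 HepG2, 600 cells/well premixed w/ CellTox Green; 5 h settle, 37 C/5% CO2; pintool cpd add (DMSO); 37 C, 40 h; fluorescence read at 0, 8, 16, 24, 32, 40 h.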
# [6] = qHTS RealTime-Glo MT Cell Viability Assay in HepG2 cells - 32 hour (AID 1224877); further: nearly all actives have a fitted effect of over 55% in size; further: potency means the concentration at half of the fitted maximal effect
# Summary of the method: (§4)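 HepG2 cells were seeded at 600 cells/well together with NanoLuc luciferase and a cell-permeant prosubstrate, preincubated 5 h at 37 C/5% CO2, then pin-dosed with compounds in DMSO. Nonlytic luminescence from viable cells was read at each time point.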
# [7] = A CellTox Green Cytotoxicity Assay to monitor cytotoxicity in HepG2 cells - 24 hour (AID 1224878); further: nearly all actives have a fitted effect of over 45% in size; further: potency means the concentration at half of the fitted maximal effect
# Summary of the method: as §3
# [8] = A CellTox Green Cytotoxicity Assay to monitor cytotoxicity in HepG2 cells - 40 hour (AID 1224879); further: nearly all actives have a fitted effect of over 40% in size; further: potency means the concentration at half of the fitted maximal effect
# Summary of the method: as §3
# [9] = qHTS RealTime-Glo MT Cell Viability Assay in HEK293 cells - 0 hour (AID 1224880); further: nearly all actives have a fitted effect of over 45% in size; further: potency means the concentration at half of the fitted maximal effect
# Summary of the method: (§5)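 Luminescence readout at each listed time point; HEK293, 600 cells/well, RealTime-Glo MT reagent added with cells; compounds pinned (23 nL in DMSO) after 5 h at 37 C; continuous culture at 37 C.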
# [10] = A CellTox Green Cytotoxicity Assay to monitor cytotoxicity in HEK293 cells - 32 hour (AID 1224881); further: nearly all actives have a fitted effect of over 40% in size; further: potency means the concentration at half of the fitted maximal effect
# Summary of the method: as §1
# [11] = A CellTox Green Cytotoxicity Assay to monitor cytotoxicity in HepG2 cells - 0 hour (AID 1224882); further: nearly all actives have a fitted effect of over 35% in size
# Summary of the method: as §3
# [12] = A CellTox Green Cytotoxicity Assay to monitor cytotoxicity in HepG2 cells - 32 hour (AID 1224883); further: nearly all actives have a fitted effect of over 50% in size; further: potency means the concentration at half of the fitted maximal effect
# Summary of the method: as §3
# [13] = A CellTox Green Cytotoxicity Assay to monitor cytotoxicity in HEK293 cells - 8 hour (AID 1224884); further: nearly all actives have a fitted effect of over 35% in size; further: potency means the concentration at half of the fitted maximal effect
# Summary of the method: as §1
# [14] = qHTS RealTime-Glo MT Cell Viability Assay in HepG2 cells - 16 hour (AID 1224885); further: nearly all actives have a fitted effect of over 50% in size; further: potency means the concentration at half of the fitted maximal effect
# Summary of the method: as §4
# [15] = qHTS RealTime-Glo MT Cell Viability Assay in HEK293 cells - 24 hour (AID 1224886); further: nearly all actives have a fitted effect of over 50% in size; further: potency means the concentration at half of the fitted maximal effect
# Summary of the method: as §2
# [16] = qHTS RealTime-Glo MT Cell Viability Assay in HEK293 cells - 8 hour (AID 1224887); further: nearly all actives have a fitted effect of over 50% in size; further: potency means the concentration at half of the fitted maximal effect
# Summary of the method: as §5
# [17] = A CellTox Green Cytotoxicity Assay to monitor cytotoxicity in HEK293 cells - 16 hour (AID 1224888); further: nearly all actives have a fitted effect of over 35% in size; further: potency means the concentration at half of the fitted maximal effect
# Summary of the method: as §1
# [18] = qHTS RealTime-Glo MT Cell Viability Assay in HepG2 cells - 0 hour (AID 1224889); further: nearly all actives have a fitted effect of over 50% in size
# Summary of the method: as §4
# [19] = A CellTox Green Cytotoxicity Assay to monitor cytotoxicity in HepG2 cells - 8 hour (AID 1224890); further: nearly all actives have a fitted effect of over 45% in size; further: potency means the concentration at half of the fitted maximal effect
# Summary of the method: as §3
# [20] = qHTS RealTime-Glo MT Cell Viability Assay in HEK293 cells - 40 hour (AID 1224874); conditions: RealTime-Glo luminescence; max response: active compounds read low; further: nearly all actives have a fitted effect of over 50% in size; further: potency means the concentration at half of the fitted maximal effect
# Summary of the method: as §5
structure (smiles),measurement,setting,value
O=C(OCC1CO1)C1CCCCC1C(=O)OCC1CO1 (centres undefined),Potency,[1],inactive
same,Potency,[2],inactive
same,Potency,[3],inactive
same,Potency,[4],inactive
same,Potency,[5],inactive
same,Potency,[6],inactive
same,Potency,[7],inactive
same,Potency,[8],inactive
same,Potency,[9],inactive
same,Potency,[10],inactive
same,Potency,[11],inactive
same,Potency,[12],inactive
same,Potency,[13],inactive
same,Potency,[14],inactive
same,Potency,[15],inactive
same,Potency,[16],inactive
same,Potency,[17],inactive
same,Potency,[18],inactive
same,Potency,[19],inactive
Clc1ccc2n[nH]nc2c1,Potency,[1],inactive
same,Potency,[2],inactive
same,Potency,[3],inactive
same,Potency,[4],inactive
same,Potency,[5],inactive
same,Potency,[6],inactive
same,Potency,[7],inactive
same,Potency,[8],inactive
same,Potency,[10],inactive
same,Potency,[11],inactive
same,Potency,[12],inactive
same,Potency,[13],inactive
same,Potency,[14],inactive
same,Potency,[15],inactive
same,Potency,[16],inactive
same,Potency,[17],inactive
same,Potency,[18],inactive
same,Potency,[19],inactive
O=c1cccccc1O,Potency,[1],inactive
same,Potency,[2],inactive
same,Potency,[3],inactive
same,Potency,[4],inactive
same,Potency,[5],inactive
same,Potency,[6],inactive
same,Potency,[7],inactive
same,Potency,[8],inactive
same,Potency,[9],inactive
same,Potency,[10],inactive
same,Potency,[11],inactive
same,Potency,[12],inactive
same,Potency,[13],inactive
same,Potency,[16],inactive
same,Potency,[17],inactive
same,Potency,[18],inactive
same,Potency,[19],inactive
CNc1ccc(O)cc1,Potency,[1],9.75 µM (active)
same,Potency,[2],13.8 µM (active)
same,Potency,[3],48.9 µM (active)
same,Potency,[20],12.3 µM (active)
same,Potency,[8],48.9 µM (active)
same,Potency,[9],17.3 µM (active)
same,Potency,[10],12.3 µM (active)
same,Potency,[11],inactive
same,Potency,[12],54.8 µM (active)
same,Potency,[13],inactive
same,Potency,[14],48.9 µM (active)
same,Potency,[15],12.3 µM (active)
same,Potency,[16],15.5 µM (active)
same,Potency,[17],inactive
CCCN(CCC)c1c([N+](=O)[O-])cc(C(F)(F)F)c(N)c1[N+](=O)[O-],Potency,[1],54.8 µM (active)
same,Potency,[2],12.3 µM (active)
same,Potency,[3],48.9 µM (active)
same,Potency,[20],19.4 µM (active)
same,Potency,[4],54.8 µM (active)
same,Potency,[6],48.9 µM (active)
same,Potency,[8],54.8 µM (active)
same,Potency,[9],inactive
same,Potency,[10],54.8 µM (active)
same,Potency,[11],inactive
same,Potency,[12],54.8 µM (active)
same,Potency,[15],19.4 µM (active)
same,Potency,[16],9.75 µM (active)
same,Potency,[18],inactive
O=C1C=CC(=O)N1,Potency,[1],17.8 µM (active)
same,Potency,[2],15.9 µM (active)
same,Potency,[3],44.8 µM (active)
same,Potency,[4],20 µM (active)
same,Potency,[5],25.2 µM (active)
same,Potency,[6],22.5 µM (active)
same,Potency,[7],20 µM (active)
same,Potency,[8],17.8 µM (active)
same,Potency,[9],inactive
same,Potency,[10],17.8 µM (active)
same,Potency,[11],inactive
same,Potency,[12],20 µM (active)
same,Potency,[14],25.2 µM (active)
same,Potency,[15],12.6 µM (active)
same,Potency,[16],15.9 µM (active)
same,Potency,[17],22.5 µM (active)
same,Potency,[18],inactive
same,Potency,[19],50.3 µM (active)
CCCCCCCC(=O)[O-].CCCCCCCC(=O)[O-].[Zn+2],Potency,[1],inactive
same,Potency,[2],inactive
same,Potency,[3],inactive
same,max response,[20],9.04%
same,Potency,[4],inactive
same,Potency,[6],inactive
same,Potency,[7],inactive
same,Potency,[8],inactive
same,Potency,[9],inactive
same,Potency,[10],inactive
same,Potency,[12],inactive
same,Potency,[13],inactive
same,Potency,[14],inactive
same,Potency,[15],inactive
same,Potency,[16],inactive
same,Potency,[17],inactive
same,Potency,[18],inactive
same,Potency,[19],inactive
Cc1cccc(S(=O)(=O)O)c1C,Potency,[1],inactive
same,Potency,[2],inactive
same,Potency,[3],inactive
same,Potency,[4],inactive
same,Potency,[5],inactive
same,Potency,[6],inactive
same,Potency,[7],inactive
same,Potency,[8],inactive
same,Potency,[10],inactive
same,Potency,[11],inactive
same,Potency,[13],inactive
same,Potency,[14],inactive
same,Potency,[15],inactive
same,Potency,[16],inactive
same,Potency,[17],inactive
same,Potency,[18],inactive
same,Potency,[19],inactive
C[n+]1ccn(Cc2ccccc2)c1,Potency,[1],inactive
same,Potency,[2],inactive
same,Potency,[3],inactive
same,Potency,[4],inactive
same,Potency,[5],inactive
same,Potency,[6],inactive
same,Potency,[7],inactive
same,Potency,[8],inactive
same,Potency,[9],inactive
same,Potency,[10],inactive
same,Potency,[11],inactive
same,Potency,[13],inactive
same,Potency,[14],inactive
same,Potency,[15],inactive
same,Potency,[16],inactive
same,Potency,[17],inactive
same,Potency,[18],inactive
same,Potency,[19],inactive
CCCCC(CC)COC(=O)c1ccccc1C(=O)O (centres undefined),Potency,[1],inactive
same,Potency,[2],inactive
same,Potency,[3],inactive
same,Potency,[4],inactive
same,Potency,[5],inactive
same,Potency,[6],inactive
same,Potency,[7],inactive
same,Potency,[8],inactive
same,Potency,[9],inactive
same,Potency,[10],inactive
same,Potency,[11],inactive
same,Potency,[12],inactive
same,Potency,[16],inactive
same,Potency,[17],inactive
same,Potency,[19],inactive
COc1c(C)c2c(c(O)c1C/C=C(\C)CCC(=O)O)C(=O)OC2,Potency,[1],inactive
same,Potency,[2],inactive
same,Potency,[3],inactive
same,Potency,[4],inactive
same,Potency,[5],inactive
same,Potency,[6],inactive
same,Potency,[7],inactive
same,Potency,[8],inactive
same,Potency,[9],inactive
same,Potency,[10],inactive
same,Potency,[11],inactive
same,Potency,[12],inactive
same,Potency,[13],inactive
same,Potency,[14],inactive
same,Potency,[15],inactive
same,Potency,[16],inactive
same,Potency,[17],inactive
same,Potency,[18],inactive
same,Potency,[19],inactive
CN(C)[C@@H]1C(=O)C(C(N)=O)=C(O)[C@@]2(O)C(=O)C3=C(O)c4c(O)ccc(Cl)c4[C@@H](O)[C@H]3C[C@@H]12,Potency,[1],inactive
same,Potency,[2],inactive
same,Potency,[3],inactive
same,Potency,[4],inactive
same,Potency,[5],inactive
same,Potency,[6],inactive
same,Potency,[7],inactive
same,Potency,[8],inactive
same,Potency,[9],inactive
same,Potency,[10],inactive
same,Potency,[11],inactive
same,Potency,[12],inactive
same,Potency,[13],inactive
same,Potency,[14],inactive
same,Potency,[15],inactive
same,Potency,[16],inactive
same,Potency,[17],inactive
same,Potency,[18],inactive
same,Potency,[19],inactive
OC1(c2ccc(Cl)c(C(F)(F)F)c2)CCN(CCCC(c2ccc(F)cc2)c2ccc(F)cc2)CC1,Potency,[1],21.3 µM (active)
same,Potency,[2],9.52 µM (active)
same,Potency,[3],21.3 µM (active)
same,Potency,[4],23.9 µM (active)
same,Potency,[5],10.7 µM (active)
same,Potency,[7],9.52 µM (active)
same,Potency,[8],6.74 µM (active)
same,Potency,[9],inactive
same,Potency,[10],23.9 µM (active)
same,Potency,[11],inactive
same,Potency,[12],8.49 µM (active)
same,Potency,[13],21.3 µM (active)
same,Potency,[14],10.7 µM (active)
same,Potency,[15],9.52 µM (active)
same,Potency,[16],19 µM (active)
same,Potency,[17],23.9 µM (active)
same,Potency,[18],inactive
same,Potency,[19],19 µM (active)
